Reference: PubChem BioAssay

Test system: not listed separately
Test: RPMI8226 myeloma cell viability, profiling panel, resazurin fluorescence, basal, 24 h, PK04 Diversity Set (AID 1180);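 further: RPMI8826 multiple myeloma cell line at 5000 cells per well; test concentration not given here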
Conditions: higher = more signal

SMILES	z-score
COCCOC(=O)N1C(=O)[C@@]2(c3ccccc31)[C@H](C(N)=O)[C@H]1C(=O)O[C@H](c3ccccc3)[C@H](c3ccccc3)N1[C@@H]2c1ccccc1OCCO	-4.25
CN1C(=O)C2C=CC(C(O)c3ccc(I)cc3)N(NC(=O)OC(C)(C)C)C2C1=O (stereo not given)	-0.639
C=CCC(OC(C)=O)[C@@H]1[C@@H](N(Cc2cc3ccccc3o2)C(=O)Cc2ccc(F)cc2)c2cc(OCCCO)ccc2N1C(=O)Cc1ccc(OC)cc1 (stereo not given in full)	-0.115
CN1C(=O)C2C=CC(C(O)C(c3ccccc3)c3ccccc3)N(NC(=O)OC(C)(C)C)C2C1=O (stereo not given)	-0.962
COCCCNC(=O)[C@]1(CCC(=O)OC(C)(C)C)N=C(c2ccc(OCCCO)cc2)O[C@@H]1c1ccccc1N=[N+]=[N-]	-0.128
O=C1O[C@@H](c2ccccc2)[C@@H](c2ccccc2)N2[C@@H](c3ccccc3OCCO)[C@]3(C(=O)Nc4ccc(C#CCCO)cc43)[C@@H](C(=O)O)[C@H]12	0.183
CN1C(=O)C2C(C1=O)C1C=C(CCCO)C2C(c2ccc(CN3CCCC3)cc2)N1C (stereo not given)	-0.802
COC(=O)[C@@]1(Cc2ccc(F)cc2)[C@@H]2C(=CC(=O)[C@H]2CC(=O)C(=O)N(C)C)CN1C(=O)c1ccccc1	-2.94
[N-]=[N+]=NCc1ccccc1C[C@]1(C(=O)NCc2ccccc2)N=C(c2ccc(OCCCO)cc2)O[C@H]1c1ccccc1N=[N+]=[N-]	-2.15
C=C(COC)/C(=C/C[C@H](OC(=O)c1ccncc1)c1ccc(CO)o1)c1cc(C(=O)OC)ccc1OC	0.343
CS(=O)(=O)CCOC(=O)C1=CC(CCCO)=CC(c2cccs2)N(Cc2cccc(OC(F)(F)F)c2)C=C1C(=O)OCCS(C)(=O)=O (stereo not given)	-0.96
CCCNC(=O)[C@@H]1c2ccccc2C(=O)N(Cc2ccccc2Cl)[C@H]1c1ccc(CO)cc1	1.45
CCc1cccc(NC(=O)O[C@H]2[C@H](OC(=O)Nc3ccc4c(c3)OCO4)[C@@H](OC(=O)Nc3ccc4c(c3)OCO4)[C@@H](OC)O[C@@H]2CO)c1	-0.36
COC(=O)[C@@]1(Cc2ccc(OC)cc2)[C@H]2c3cc(C(=O)N4CCCC4)n(Cc4cc(F)c(F)c(F)c4)c3C[C@H]2CN1C(=O)c1ccccc1	-3.1
CN(C)C(=O)[C@@]1(Cc2ccccc2)N=C(c2ccc(OCCCO)cc2)O[C@H]1c1ccccc1CN=[N+]=[N-]	-1.23
COc1ccc([Si](C)(C)[C@@H]2[C@@H](CCO)O[C@]3(C(=O)N(Cc4ccc(NC(C)=O)cc4)c4ccccc43)[C@H]2C)cc1	-5.29
O=C1O[C@@H](c2ccccc2)[C@@H](c2ccccc2)N2[C@@H](c3ccc(O)cc3)[C@]3(C(=O)Nc4ccccc43)[C@@H](C(=O)O)[C@H]12	0.393
O=C1c2ccccc2[C@@]2(Cc3ccccc3N(C3CC3)C2=O)[C@H](c2ccc(CO)cc2)N1Cc1ccccc1C(F)(F)F	-0.398
O[C@@H](Cc1ccccc1)[C@H]1C2C=CCCC(c3ccccc3)=C2CN1Cc1cccc(Cl)c1 (stereo not given in full)	-0.0337

Molecular target: E3 ubiquitin-protein ligase XIAP (Homo sapiens) (UniProt P98170)
Test: XIAP binders, primary screen, biophysical, small-molecule microarray, fluorescence 635 nm (AID 1181);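 further: score merges 667 nm emission and signal to noise over triplicate slides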
Conditions: small-molecule microarray binding, higher = more signal

E3 ubiquitin-protein ligase XIAP (Homo sapiens), sequence (P98170 whole entry, looked up): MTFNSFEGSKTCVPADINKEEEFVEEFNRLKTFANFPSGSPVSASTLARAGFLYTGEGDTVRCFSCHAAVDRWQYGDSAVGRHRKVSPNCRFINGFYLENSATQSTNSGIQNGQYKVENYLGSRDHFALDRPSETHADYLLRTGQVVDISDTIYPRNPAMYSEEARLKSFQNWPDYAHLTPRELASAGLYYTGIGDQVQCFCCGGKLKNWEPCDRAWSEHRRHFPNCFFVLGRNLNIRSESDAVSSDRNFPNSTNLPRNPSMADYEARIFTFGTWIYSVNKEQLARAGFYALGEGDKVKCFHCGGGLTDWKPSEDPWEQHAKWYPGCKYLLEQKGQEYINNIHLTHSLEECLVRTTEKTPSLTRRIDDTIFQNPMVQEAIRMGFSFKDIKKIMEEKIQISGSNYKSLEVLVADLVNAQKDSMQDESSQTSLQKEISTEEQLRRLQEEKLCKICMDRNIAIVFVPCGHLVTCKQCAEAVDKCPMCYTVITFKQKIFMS

SMILES	composite z-score
CCCC=C(CCC)[C@@H](NC(=O)c1ccc(-c2ccccc2)cc1)c1ccc(C(=O)OC)cc1	0.0512
COC(=O)[C@@]1(Cc2ccccc2)[C@H]2c3cc(C(=O)N4CCCC4)n(Cc4ccccn4)c3C[C@H]2CN1C(=O)c1ccccc1	0.0737
O=C(CS)NCCCCCNC(=O)[C@@H]1C[C@@H]2C(=O)N[C@@H](Cc3ccccc3)C(=O)N2[C@@H]1c1ccc(O)cc1	-0.0282
CC(C)C[C@@H]1NC(=O)[C@H]2C[C@@H](C(=O)NCCCCCCN(C)C)[C@@H](c3cccc(OCCO)c3)N2C1=O	0.0753
COCCCNC(=O)[C@@]1(CCS(=O)(=O)c2ccccc2)N=C(c2ccc(OCCCO)cc2)O[C@H]1c1ccccc1	0.14
Cc1ccc(S[C@]2(C(=O)NCC(F)(F)F)CC(=O)N(Cc3ccccc3Cl)[C@@H]2c2ccc(CO)cc2I)cc1	0.0256
O=C1O[C@@H](c2ccccc2)[C@@H](c2ccccc2)N2[C@@H](c3ccc(OCCO)cc3)[C@]3(C(=O)Nc4ccc(C#CCCO)cc43)[C@@H](C(=O)N3CCCCCCC3)[C@H]12	0.733
CCOC(=O)C1=CCC(c2cc3ccccc3[nH]2)NC1 (stereo not given)	0.0418
O=C1NC(=O)C2C1C=CC(C(O)Cc1ccccc1)N2Nc1ccccn1 (stereo not given)	-0.136
C#C[C@@H]1Oc2ccccc2S(=O)(=O)N2CCC[C@H]12	-0.38
COc1ccc([Si](C)(C)[C@H]2[C@H](CCO)O[C@@]3(C(=O)N(Cc4cccc(NC(=O)[C@H](C)O)c4)c4ccccc43)[C@@H]2C)cc1	0.131
C=CCOC(=O)[C@H]1[C@@H]2C(=O)O[C@@H](c3ccccc3)[C@@H](c3ccccc3)N2[C@@H](c2ccc(OCCOC(=O)[C@H]3C[C@H]4C(=O)N5CCC[C@H]5C(=O)N4[C@H]3c3cccc(OCCO)c3)cc2)[C@]12C(=O)Nc1ccc(I)cc12	0.724
C=C(/C(=C/C[C@@H](OC(=O)c1ccncc1)c1ccc(OCCO)cc1)c1cnc2ccccc2c1)C(C)C	-0.0373
O=C1C[C@]2(c3ccc([N+](=O)[O-])cc3)C(=O)N(CCN3CCOCC3)c3cc(CO)ccc3[C@H]2N1CC12CC3CC(CC(C3)C1)C2	0.476
CC(C)C[C@@H]1NC(=O)[C@H]2C[C@@H](C(=O)O)[C@@H](c3ccc(O)cc3)N2C1=O	-0.125
COCCOC(=O)N1C(=O)[C@@]2(c3cc(C#Cc4ccc(OC)cc4)ccc31)[C@H](c1ccc(O)cc1)N1[C@H](c3ccccc3)[C@H](c3ccccc3)OC(=O)[C@H]1[C@@H]2C(N)=O	-0.0559
CC(C)NC(=O)[C@@]1(C)c2ccccc2C(=O)N(Cc2cc(F)cc(C(F)(F)F)c2)[C@H]1c1ccc(CO)cc1	-0.157
COCCOC(=O)N1C(=O)[C@@]2(c3ccccc31)[C@H](C(N)=O)[C@H]1C(=O)O[C@H](c3ccccc3)[C@H](c3ccccc3)N1[C@@H]2c1ccccc1OCCO	0.209

SMILES	composite z-score
CN1C(=O)C2C=CC(C(O)c3ccc(I)cc3)N(NC(=O)OC(C)(C)C)C2C1=O (stereo not given)	0.308
C=CCC(OC(C)=O)[C@@H]1[C@@H](N(Cc2cc3ccccc3o2)C(=O)Cc2ccc(F)cc2)c2cc(OCCCO)ccc2N1C(=O)Cc1ccc(OC)cc1 (stereo not given in full)	0.0769
CN1C(=O)C2C=CC(C(O)C(c3ccccc3)c3ccccc3)N(NC(=O)OC(C)(C)C)C2C1=O (stereo not given)	0.497
COCCCNC(=O)[C@]1(CCC(=O)OC(C)(C)C)N=C(c2ccc(OCCCO)cc2)O[C@@H]1c1ccccc1N=[N+]=[N-]	0.121
O=C1O[C@@H](c2ccccc2)[C@@H](c2ccccc2)N2[C@@H](c3ccccc3OCCO)[C@]3(C(=O)Nc4ccc(C#CCCO)cc43)[C@@H](C(=O)O)[C@H]12	0.32
CN1C(=O)C2C(C1=O)C1C=C(CCCO)C2C(c2ccc(CN3CCCC3)cc2)N1C (stereo not given)	0.182
COC(=O)[C@@]1(Cc2ccc(F)cc2)[C@@H]2C(=CC(=O)[C@H]2CC(=O)C(=O)N(C)C)CN1C(=O)c1ccccc1	-0.174
[N-]=[N+]=NCc1ccccc1C[C@]1(C(=O)NCc2ccccc2)N=C(c2ccc(OCCCO)cc2)O[C@H]1c1ccccc1N=[N+]=[N-]	-0.22
C=C(COC)/C(=C/C[C@H](OC(=O)c1ccncc1)c1ccc(CO)o1)c1cc(C(=O)OC)ccc1OC	-0.168
CS(=O)(=O)CCOC(=O)C1=CC(CCCO)=CC(c2cccs2)N(Cc2cccc(OC(F)(F)F)c2)C=C1C(=O)OCCS(C)(=O)=O (stereo not given)	-0.268
CCCNC(=O)[C@@H]1c2ccccc2C(=O)N(Cc2ccccc2Cl)[C@H]1c1ccc(CO)cc1	-0.078
CCc1cccc(NC(=O)O[C@H]2[C@H](OC(=O)Nc3ccc4c(c3)OCO4)[C@@H](OC(=O)Nc3ccc4c(c3)OCO4)[C@@H](OC)O[C@@H]2CO)c1	-0.173
COC(=O)[C@@]1(Cc2ccc(OC)cc2)[C@H]2c3cc(C(=O)N4CCCC4)n(Cc4cc(F)c(F)c(F)c4)c3C[C@H]2CN1C(=O)c1ccccc1	0.25
CN(C)C(=O)[C@@]1(Cc2ccccc2)N=C(c2ccc(OCCCO)cc2)O[C@H]1c1ccccc1CN=[N+]=[N-]	0.215
COc1ccc([Si](C)(C)[C@@H]2[C@@H](CCO)O[C@]3(C(=O)N(Cc4ccc(NC(C)=O)cc4)c4ccccc43)[C@H]2C)cc1	0.0291
O=C1O[C@@H](c2ccccc2)[C@@H](c2ccccc2)N2[C@@H](c3ccc(O)cc3)[C@]3(C(=O)Nc4ccccc43)[C@@H](C(=O)O)[C@H]12	0.125
O=C1c2ccccc2[C@@]2(Cc3ccccc3N(C3CC3)C2=O)[C@H](c2ccc(CO)cc2)N1Cc1ccccc1C(F)(F)F	0.0428
O[C@@H](Cc1ccccc1)[C@H]1C2C=CCCC(c3ccccc3)=C2CN1Cc1cccc(Cl)c1 (stereo not given in full)	0.25
